PubChem BioAssay
Records with an inconclusive call do not appear. Activity calls are given as the source filed them. Unless noted, the limit is not given here; nearly all actives have AC50 up to about 26 µM.

Columns and labels:
[1] = growth inhibition of DIPG glioma cells, dose response, cell-based, SU-DIPG-XVII, MIPE5.0, CellTiter-Glo, qHTS (AID 1347060); details: SU-DIPG-XVII viability, CellTiter-Glo ATP luminescence;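 as to AC50: cells exposed to compound for 48 hours before viability readout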
[2] = growth inhibition of DIPG glioma cells, dose response, cell-based, SU-DIPG-XIII, MIPE4.0, CellTiter-Glo, qHTS (AID 1347061; cut-off not given, nearly all actives have AC50 up to about 37 µM;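 also: cells exposed to compound for 48 hours before readout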); details: SU-DIPG-XIII viability, CellTiter-Glo ATP luminescence
[3] = growth inhibition of DIPG glioma cells, dose response, cell-based, JHH-DIPG-1, MIPE4.0, CellTiter-Glo, qHTS (AID 1347062; cut-off not given, nearly all actives have AC50 up to about 27 µM;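 as to AC50: cells exposed to compound for two days before readout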); details: JHH-DIPG-1 viability, CellTiter-Glo ATP luminescence
[4] = growth inhibition of DIPG glioma cells, dose response, cell-based, SU-DIPG-IV, MIPE4.0, CellTiter-Glo, qHTS (AID 1347063; cut-off not given, nearly all actives have AC50 up to about 30 µM;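 also: compound exposure lasted 48 hours before the viability readout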); details: SU-DIPG-IV viability, CellTiter-Glo ATP luminescence
[5] = growth inhibition of DIPG glioma cells, dose response, cell-based, SU-DIPG-XIII, MIPE5.0, CellTiter-Glo, qHTS (AID 1347064; cut-off not given, nearly all actives have AC50 up to about 23 µM;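 as to AC50: cells exposed to compound for 48 hours before the viability read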); details: SU-DIPG-XIII viability, CellTiter-Glo ATP luminescence
[6] = viability loss in pontine glioma line – cell-based, SU-DIPG-XXV, MIPE5.0, CellTiter-Glo, qHTS, dose response (AID 1347065); details: CellTiter-Glo ATP luminescence;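 also: cells exposed to compound for 48 hours before ATP readout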
[7] = JHH-DIPG-1 glioma cell viability, MIPE5.0 library, CellTiter-Glo luminescence, qHTS (AID 1347067); details: JHH-DIPG-1 glioma viability, CellTiter-Glo ATP luminescence;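 also: cells exposed to compound for 48 hours before readout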
[8] = modifiers of HSF1 nuclear foci, imaging, Selleck Cancer Library (AID 1347162; in the data active = plate-normalised HSF1 focus index below about 0.46); details: human cells, at 10 µM; SSMD: measured here: HSF1 foci SSMD mean; cell count: measured here: cell number; plate-normalised HSF1 focus index: stronger effect = lower value
[9] = SU-DIPG-VI glioma cell viability, MIPE4.0 library, CellTiter-Glo luminescence, qHTS (AID 1347066; cut-off not given, nearly all actives have AC50 up to about 30 µM;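 also: cells exposed to compound for 48 hours before readout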); details: CellTiter-Glo ATP luminescence
[10] = SU-DIPG-XXV glioma cell viability, MIPE5.0 library, qHTS (AID 1347068; cut-off not given, nearly all actives have IC50 up to about 30 µM)

| SMILES | AC50 [1] | AC50 [2] | AC50 [3] | AC50 [4] | AC50 [5] | AC50 [6] | AC50 [7] | SSMD [8] | cell count [8] | plate-normalised HSF1 focus index [8] | outcome [1] | outcome [2] | outcome [3] | outcome [4] | outcome [5] | outcome [9] | outcome [7] | outcome [10] | outcome [6] |
| --- | --- | --- | --- | --- | --- | --- | --- | --- | --- | --- | --- | --- | --- | --- | --- | --- | --- | --- | --- |
| CC(C)(C)c1[nH]cnc1/C=c1\[nH]c(=O)/c(=C/c2ccccc2)[nH]c1=O | 37.2 nM (active) | 42900 nM (active) | 340 nM (active) | 42900 nM (active) | 166 nM (active) | 46.8 nM (active) | 52.5 nM (active) | 2.69 | 7220 | 1.17 (inactive) |  |  |  |  |  |  |  |  |  |
| COc1ccc(CCN2CCN(CCCc3ccccc3)CC2)cc1OC |  |  |  |  |  |  |  | 3.93 | 6890 | 1.24 (inactive) | inactive | inactive | inactive | inactive | inactive | inactive | inactive | inactive |  |
| COc1ccc(C2CC(c3ccccc3)=NN2c2ccc(S(N)(=O)=O)cc2)cc1 (centres undefined) |  |  | 4690 nM (active) | 16600 nM (active) |  |  |  | 2.07 | 7280 | 1.13 (inactive) | inactive | inactive |  |  |  | inactive | inactive |  | inactive |
| OC[C@H]1OC(O)C[C@@H](O)[C@@H]1O (some centres undefined) |  |  |  |  |  |  |  |  |  |  | inactive | inactive | inactive | inactive |  | inactive | inactive | inactive | inactive |
